A short description of experiment [1]: antimalarial activity against Dd2 strain (AID 2302;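 active = growth inhibition above 50% at the single 2 µM test dose, taken to imply half-maximal potency below 2 µM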;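 also: 0% = DMSO untreated growth and 100% = chloroquine plus artemisinin killed control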). As to conditions: P. falciparum Dd2 in RBCs, LDH growth readout, 72 h; at 2 µM; active compounds read high.
A short description of experiment [2]: human hepatoma cell viability loss – ATP luminescence, cytotoxicity control for P. falciparum antimalarial project, primary screen (AID 2303;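 active = inhibition above 50%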;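 also: 0% = DMSO wells and 100% = digitonin-killed cells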). As to conditions: HepG2 viability, 24-48 h, at 10 µM, active compounds read high.
The target of experiment [3] is L-lactate dehydrogenase (Plasmodium falciparum (isolate CDC / Honduras)) (UniProt Q27743). Description: PfLDH activity inhibition – cell lysate, 3D7 strain, counter-screen for P. falciparum growth inhibition project (AID 2304).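 Also: 0% = vehicle and 100% = reference inhibitor.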 As to conditions: P. falciparum 3D7 crude extract, LDH APAD/NBT absorbance; at 2 µM; active compounds read high. On the technique in general: The purpose of a counterscreen is to sort out artefacts and off-target activity.

A short description of experiment [4]: inhibition of 3D7 malaria parasite growth – strain 3D7 (AID 2306).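 Also: 0% = DMSO wells and 100% = chloroquine plus artemisinin control wells.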 As to conditions: P. falciparum 3D7 erythrocytic growth, LDH absorbance, 72 h; at 2 µM; active compounds read high.
The target in experiment [5] is Calcium-dependent protein kinase 1 (Plasmodium falciparum (isolate 3D7)) (UniProt P62344). The experiment is described as follows: PfCDPK1 kinase inhibitors, biochemical, TCAMS library (AID 1159585; cut-off not given, nearly all actives have IC50 up to about 0.98 µM;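 also: inhibitors leave more ATP so luminescence rises with inhibition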). The settings on record: recombinant PfCDPK1, Kinase-Glo ATP depletion luminescence.
Experiment [6] addresses Plasmodium falciparum protein kinase 6 (PK6, PF3D7_1337100) (UniProt Q8IDW1). Description: PfPK6 kinase inhibitors, biochemical, TCAMS library (AID 1159586). The settings on record: recombinant PfPK6, Kinase-Glo ATP depletion luminescence. Background: In Kinase-Glo more light means more ATP remaining.
Experiment [7] addresses Protein kinase 7 (PK7), Plasmodium falciparum 3D7 (PF3D7_0213400) (UniProt Q7YTF7). The experiment is described as follows: inhibition of Plasmodium PK7 catalytic activity – biochemical, TCAMS antimalarial set, Kinase-Glo luminescence (AID 1159587). As to conditions: recombinant PfPK7, Kinase-Glo ATP depletion luminescence.
Experiment [8] has as its target Calcium-dependent protein kinase 4 (Plasmodium falciparum (isolate 3D7)) (UniProt Q8IBS5). Description: PfCDPK4 kinase inhibitors, biochemical, TCAMS library (AID 1159588; cut-off not given, nearly all actives have IC50 up to about 0.91 µM). As to conditions: recombinant PfCDPK4, Kinase-Glo ATP depletion luminescence.

Molecules are shown by their SMILES. Unmarked numbers belong to inactive results. For some of these results: Entries with a potency or affinity are not part of this list. Activity calls are given as the source filed them. Unless noted, no rule for the calls is given here.

Growth inhibition, inhibition and outcome data for 20 molecules are collected here from PubChem BioAssay.

Plasmodium falciparum protein kinase 6 (PK6, PF3D7_1337100), sequence (Q8IDW1 1-305): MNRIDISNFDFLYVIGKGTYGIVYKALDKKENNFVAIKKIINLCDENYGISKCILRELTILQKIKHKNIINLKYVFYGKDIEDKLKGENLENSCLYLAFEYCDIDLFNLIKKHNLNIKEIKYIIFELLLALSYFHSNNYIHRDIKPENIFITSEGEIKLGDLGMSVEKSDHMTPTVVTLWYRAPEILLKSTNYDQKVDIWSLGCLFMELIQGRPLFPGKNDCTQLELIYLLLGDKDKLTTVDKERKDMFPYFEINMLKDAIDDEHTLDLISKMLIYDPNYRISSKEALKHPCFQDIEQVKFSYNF
Calcium-dependent protein kinase 1 (Plasmodium falciparum (isolate 3D7)), sequence (P62344 whole entry, looked up): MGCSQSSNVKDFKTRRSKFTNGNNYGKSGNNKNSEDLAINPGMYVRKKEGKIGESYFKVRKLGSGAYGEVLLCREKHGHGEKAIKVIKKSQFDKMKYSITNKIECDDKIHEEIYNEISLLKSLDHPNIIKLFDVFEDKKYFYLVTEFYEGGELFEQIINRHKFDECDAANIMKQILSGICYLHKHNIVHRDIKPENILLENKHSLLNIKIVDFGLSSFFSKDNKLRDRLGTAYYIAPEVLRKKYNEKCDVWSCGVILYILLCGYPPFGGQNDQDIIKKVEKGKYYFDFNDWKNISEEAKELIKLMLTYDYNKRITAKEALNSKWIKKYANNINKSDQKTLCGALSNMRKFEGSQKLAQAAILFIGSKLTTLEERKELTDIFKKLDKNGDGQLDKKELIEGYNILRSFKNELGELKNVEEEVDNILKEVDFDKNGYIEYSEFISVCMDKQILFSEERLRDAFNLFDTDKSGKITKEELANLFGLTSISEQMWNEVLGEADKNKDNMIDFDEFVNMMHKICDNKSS
Calcium-dependent protein kinase 4 (Plasmodium falciparum (isolate 3D7)), sequence (Q8IBS5 whole entry, looked up): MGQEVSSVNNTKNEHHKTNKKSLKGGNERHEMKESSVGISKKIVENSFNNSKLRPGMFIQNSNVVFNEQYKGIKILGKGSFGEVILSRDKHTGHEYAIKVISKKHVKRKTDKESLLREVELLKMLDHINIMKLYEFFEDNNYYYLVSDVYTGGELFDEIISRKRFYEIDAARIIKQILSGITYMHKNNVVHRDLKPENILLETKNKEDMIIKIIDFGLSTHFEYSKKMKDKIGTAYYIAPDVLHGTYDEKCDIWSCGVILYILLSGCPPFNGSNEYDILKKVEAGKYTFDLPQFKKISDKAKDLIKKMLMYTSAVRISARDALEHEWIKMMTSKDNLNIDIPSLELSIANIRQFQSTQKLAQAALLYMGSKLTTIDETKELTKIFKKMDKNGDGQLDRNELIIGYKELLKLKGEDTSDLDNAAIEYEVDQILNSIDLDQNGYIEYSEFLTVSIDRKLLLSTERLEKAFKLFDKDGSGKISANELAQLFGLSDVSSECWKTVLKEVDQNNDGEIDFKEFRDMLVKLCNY
L-lactate dehydrogenase (Plasmodium falciparum (isolate CDC / Honduras)), sequence (Q27743 whole entry, looked up): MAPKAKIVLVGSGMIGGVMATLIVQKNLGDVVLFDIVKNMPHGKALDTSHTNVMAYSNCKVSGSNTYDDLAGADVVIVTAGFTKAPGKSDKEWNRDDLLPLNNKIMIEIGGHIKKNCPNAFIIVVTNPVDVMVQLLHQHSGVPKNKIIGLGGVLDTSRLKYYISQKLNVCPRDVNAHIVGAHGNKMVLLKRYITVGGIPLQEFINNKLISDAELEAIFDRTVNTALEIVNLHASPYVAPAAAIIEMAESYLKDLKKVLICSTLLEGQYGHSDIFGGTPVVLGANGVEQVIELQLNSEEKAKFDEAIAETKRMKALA
Protein kinase 7 (PK7), Plasmodium falciparum 3D7 (PF3D7_0213400), sequence (Q7YTF7 1-343): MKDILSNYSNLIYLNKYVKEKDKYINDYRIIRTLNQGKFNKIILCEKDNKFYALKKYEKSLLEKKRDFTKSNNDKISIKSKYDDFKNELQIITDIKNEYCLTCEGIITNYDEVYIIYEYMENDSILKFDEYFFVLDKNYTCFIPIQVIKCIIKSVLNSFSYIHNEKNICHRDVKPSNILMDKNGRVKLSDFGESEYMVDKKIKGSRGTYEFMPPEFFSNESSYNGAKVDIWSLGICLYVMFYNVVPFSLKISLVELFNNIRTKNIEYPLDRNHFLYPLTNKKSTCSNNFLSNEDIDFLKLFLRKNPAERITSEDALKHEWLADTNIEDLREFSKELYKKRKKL

As for `Cc1ccc(-c2nc(Nc3ccncc3)c3ccccc3n2)s1`, the values for the growth inhibition in experiment [1] and in experiment [4] were 34% and 95% (active), respectively. Further, the inhibition in experiment [2] was 6%; in experiment [3] it was 1%. In addition, the outcome in experiment [5], in experiment [6], in experiment [7] and in experiment [8] was inactive.

For `CCN(CCCN1CCCC1)c1cc(C)nc(Nc2ccc(Cl)cc2)n1`, the growth inhibition is 12% in experiment [1] and 100% (active) in experiment [4]. In addition, the inhibition in experiment [2] was 5%; in experiment [3] it was 1%. Besides, the outcome in experiment [5], in experiment [6], in experiment [7] and in experiment [8] was inactive.

As to `Cn1cnc2c(Nc3ccncc3)nc(-c3ccc(OC(F)(F)F)cc3)nc21`, the figures for the growth inhibition in experiment [1] and in experiment [4] were 65% (active) and 102% (active), respectively. For the same molecule, the inhibition in experiment [2] is 28%; in experiment [3], -1%. In addition, the outcome in experiment [5], in experiment [6], in experiment [7] and in experiment [8] was inactive.

With `COCCNCc1cccc(C#Cc2cc3ncnc(Nc4ccc(OCc5cccc(F)c5)c(Cl)c4)c3s2)n1`, the growth inhibition in experiment [1] is 52% (active); in experiment [4], 99% (active). For the same molecule, the inhibition in experiment [2] was 35%; in experiment [3], -4%. The outcome in experiment [5], in experiment [6], in experiment [7] and in experiment [8] was inactive.

Turning to `O=C(Nc1ccc(-c2ccc(CN3CCNCC3)cc2)cc1)c1cccc(Cl)c1`, the values for the growth inhibition in experiment [1] and in experiment [4] were 16% and 91% (active), respectively. For the same molecule, the inhibition in experiment [2] is 58% (active); in experiment [3], 2%. The result in experiment [5], in experiment [6], in experiment [7] and in experiment [8] was inactive.

Regarding `CC(OC(=O)c1ccc(C(=O)NCC2CC2)cc1)C(C)(C)C` (stereo not given), the growth inhibition in experiment [1] is 86% (active); in experiment [4] it was 93% (active). The inhibition was 10% in experiment [2] and -3% in experiment [3]. Moreover, the outcome in experiment [5], in experiment [6], in experiment [7] and in experiment [8] was inactive.

In the case of `O=C(CCC1CCCC1)N(Cc1ccc(-c2ccc(CNCCc3ccccn3)cc2)cc1)CC1CCCCN1` (stereo not given), the growth inhibition in experiment [1] was 69% (active); in experiment [4], 95% (active). For the same molecule, the figures for the inhibition in experiment [2] and in experiment [3] were 32% and 0%, respectively. For the same molecule, the result in experiment [5], in experiment [6], in experiment [7] and in experiment [8] was inactive.

Take `CCCCCCCCc1c(C)[nH]c(C)c(Cl)c1=O`: the growth inhibition in experiment [1] is 95% (active); in experiment [4], 96% (active). Also, the values for the inhibition in experiment [2] and in experiment [3] were -4% and -3%, respectively. The outcome in experiment [5], in experiment [6], in experiment [7] and in experiment [8] was inactive.

For the molecule `O=C(O)C1CC(=O)N(c2ccc(Cl)cc2)C1` (stereo not given), the growth inhibition in experiment [1] was 33%; in experiment [4], 97% (active). Moreover, the inhibition in experiment [2] was 51% (active); in experiment [3] it was 6%. The outcome in experiment [5], in experiment [6], in experiment [7] and in experiment [8] was inactive.

Consider `Cc1ccc(Cc2c(C)nc3nc(N)nc(N)c3c2C)cc1`, for which the growth inhibition in experiment [1] was 1%; in experiment [4], 93% (active). For the same molecule, the results for the inhibition in experiment [2] and in experiment [3] were 60% (active) and 5%, respectively. Also, the outcome in experiment [5], in experiment [6], in experiment [7] and in experiment [8] was inactive.

For `CC1(C)N=C(N)N=C(N)N1OCc1ccc(-c2ccccc2)cc1`, the growth inhibition is 97% (active) in experiment [1] and 95% (active) in experiment [4]. Also, the inhibition in experiment [2] is 64% (active); in experiment [3] it was -6%. The outcome in experiment [5], in experiment [6], in experiment [7] and in experiment [8] was inactive.

In the case of `Fc1ccccc1COc1ccc(Nc2ncnc3ccc(-c4nnc(C(F)(F)F)o4)cc23)cc1Cl`, the growth inhibition in experiment [1] was 46%; in experiment [4], 100% (active). For the same molecule, the inhibition was 7% in experiment [2] and 4% in experiment [3]. The result in experiment [5], in experiment [6], in experiment [7] and in experiment [8] was inactive.

On to `Clc1cccc(Cl)c1CCNCC1CCN(CC2CCCCC2)CC1`, for which the growth inhibition in experiment [1] is 94% (active); in experiment [4], 98% (active). The inhibition in experiment [2] was 39%; in experiment [3] it was -5%. The outcome in experiment [5], in experiment [6], in experiment [7] and in experiment [8] was inactive.

As for `CN(CCS(C)(=O)=O)Cc1ccc(-c2ccc3ncnc(Nc4ccc(OCc5cccc(F)c5)c(Cl)c4)c3c2)o1`, the values for the growth inhibition in experiment [1] and in experiment [4] were 65% (active) and 101% (active), respectively. The inhibition in experiment [2] was 25%; in experiment [3] it was -1%. Further, the outcome in experiment [5], in experiment [6], in experiment [7] and in experiment [8] was inactive.

For the molecule `CCCCCCCCc1c(C)[nH]c(C)c(I)c1=O`, the growth inhibition is 77% (active) in experiment [1] and 91% (active) in experiment [4]. Moreover, the inhibition is 5% in experiment [2] and 4% in experiment [3]. Besides, the result in experiment [5], in experiment [6], in experiment [7] and in experiment [8] was inactive.

Turning to `COc1ccc(O)c(C(=O)c2cc(C(=O)NC3CCCCC3)c(=O)n(C3CCCCC3)c2)c1`, the growth inhibition in experiment [1] is 62% (active); in experiment [4], 99% (active). For the same molecule, the inhibition in experiment [2] was 8%; in experiment [3], 3%. In addition, the result in experiment [5], in experiment [6], in experiment [7] and in experiment [8] was inactive.

As for `Cc1cc(NC(=O)c2cccs2)ccc1OC1CCN(Cc2ccccc2)CC1`, the figures for the growth inhibition in experiment [1] and in experiment [4] were 91% (active) and 95% (active), respectively. The inhibition in experiment [2] is 10%; in experiment [3], 4%. The result in experiment [5], in experiment [6], in experiment [7] and in experiment [8] was inactive.

Regarding `c1ccc(CN2CCC(NCc3ccc(-c4cccc(CNC5CCCC5)c4)cc3)CC2)cc1`, the growth inhibition in experiment [1] is 100% (active); in experiment [4], 101% (active). In addition, the inhibition was 55% (active) in experiment [2] and -8% in experiment [3]. In addition, the result in experiment [5], in experiment [6], in experiment [7] and in experiment [8] was inactive.

With `CC(C)(C)CC(C)(C)c1ccc(O)c(C(=O)Nc2cccc([N+](=O)[O-])c2)c1`, the growth inhibition in experiment [1] is 97% (active); in experiment [4], 95% (active). Besides, the inhibition in experiment [2] is 49%; in experiment [3], -8%. Moreover, the outcome in experiment [5], in experiment [6], in experiment [7] and in experiment [8] was inactive.

Take `COc1ccc2nccc([C@H](O)CN3CCC(NCc4ccc5c(c4C)OCCO5)CC3)c2n1`: the growth inhibition is 6% in experiment [1] and 94% (active) in experiment [4]. Also, the inhibition in experiment [2] is 26%; in experiment [3], 4%. The outcome in experiment [5], in experiment [6], in experiment [7] and in experiment [8] was inactive.

In general, inhibition refers to the relative decrease from the control value, in per cent.
